Here are results for 15 compounds from PubChem BioAssay (NCI).

Structures are written as SMILES. The panel holds about 83,000 compounds, 20% with a hit somewhere; the sample as a whole holds those more often.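 Testing used 96-well plates and a 48-hour single-concentration exposure. Example: -40 means 40% of the starting cells died.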 A number with no mark means an inactive call. Calls of active or inactive are those of the source. How the source made its calls: active means growth percent below 10; inactive means the rest.

For this assay, the system named is MCF7 breast. Kind of assay: NCI-60 one-dose screen, 48 h (100 = growth as untreated, 0 = no growth, -100 = all killed). Particulars: 10 µM unless noted.
As to `CCOC(=O)C(C#N)C1CCCCC1` (stereo not given), the growth is 123%.
In the case of `Cc1nc2nc(N)nc(N)c2nc1C`, the growth is 97.9%.
The value for `Cc1cc2cc3cc(C)c(N(C)C)cc3[n+](C)c2cc1N(C)C` was 14%.
Under `O=[N+]([O-])c1cccc(-c2nc3sccn3c2-c2ccnc(NCCCNS(=O)(=O)c3cccc(F)c3)n2)c1` stands -18.9% (active); under `Cc1ccc(Nc2nc(N)nc(Nc3ccc4ccccc4c3)n2)cc1`, 29.6%.
Under `COc1ccc(C(=O)COc2ccc(/C=C3\Oc4ccc(Cl)cc4C3=O)cc2)cc1` stands 47.1%; under `O=C(/C=C/c1ccc(B(O)O)cc1)/C=C/c1ccc(B(O)O)cc1`, 3.78% (active).
Take `CNC(=O)c1cc(Oc2ccc3nc(NC(=O)Nc4ccc(CN5CCOCC5)c(C(F)(F)F)c4)sc3c2)ccn1`: the growth was 6.95% (active).
Under `C=C1C(=O)O[C@H]2[C@H]1CC/C(Cn1cc(Cn3ccc4cc(Cl)ccc43)nn1)=C\CC[C@@]1(C)O[C@@H]21` stands -77.5% (active).
Under `Nc1ccc(N2CCOCC2)cc1` stands 88.8%.
The value for `CCCCCCCCCc1cc(CN2CCCCC2)c(O)c(CN2CCCCC2)c1` was 44%; that for `COc1ccc2nc3cc(Cl)ccc3c(N3CCN(c4nccc(Nc5ccccc5)n4)CC3)c2c1` was 24.3%.
As for `COc1ccc(-c2nn(-c3ccccc3)cc2/C=C/C(=O)OCc2cn(-c3ccc(F)c(Cl)c3)nn2)cc1`, the growth is 71%.
Under `COc1ccc(C2CC(=O)Nc3c2c(C)nn3-c2nc3ccccc3[nH]2)cc1` (stereo not given) stands 91.6%; under `COc1cc(NC(N)=NCC(C)(C)COc2ccc(C(F)(F)F)cc2)cnc1C#N`, 32.5%.
